# The supplement of paper PMC10037445
# Over roughly 2,900 compounds, “NF-kB SEAP reporter activity, fold change vs agonist alone” has its median near 0.99; the highest 2% begin near 2.6. The full list was thinned out, with the highest values kept by preference.
# Columns and labels:
# RAW-Dual [1] = experiment: NF-kB SEAP reporter activity, fold change vs agonist alone; higher = enhanced NF-kB activity; settings: library stock concentration (final ~1000-fold dilution): 10 mM, cytotoxicity flag (confluency mask): not cytotoxic
# How it was run: (§1)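 Library stock was pin-tooled at 50 nL into 384-well plates of RAW-Dual macrophages (50,000 cells/well, DMEM), followed 1 h later by a PRR agonist, and the cells were kept at 37 °C, 5% CO2. Supernatant collected after 20 hours was read for IRF by QuantiLuc luminescence and for NF-κB by QuantiBlue absorbance at 620 nm. Reporter activity is fold change over agonist-alone wells, and a well counted as cytotoxic when its IncuCyte confluency was below 70% of agonist controls in both mask sets.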
# RAW-Dual [2] = experiment: NF-kB SEAP reporter activity, fold change vs agonist alone; cytotoxicity flag (confluency mask): not cytotoxic; higher = enhanced NF-kB activity
# How it was run: as §1
# [3] = agonist: ODN 1826 (TLR9) 0.5 ug/mL
# [4] = agonist: Pam2CSK4 (TLR2/6) 0.1 ug/mL
# [5] = agonist: Pam3CSK4 (TLR2/1) 0.1 ug/mL
compound,measurement,setting,value
Oc1c(F)cc(-c2cnccc2-c2ccc(N3CCOCC3)cc2)cc1F,NF-kB SEAP reporter activity,RAW-Dual [1]; agonist: Imiquimod (TLR7) […],1.08
same,NF-kB SEAP reporter activity,RAW-Dual [1]; agonist: MPLA (TLR4) […],0.911
CC(C)CCN1c2nc(Nc3cc(F)c(O)c(F)c3)ncc2N(C)C(=O)C1C (stereo unspecified) (library stock concentration (final ~1000-fold dilution): 10 mM),NF-kB SEAP reporter activity,RAW-Dual [2]; agonist: LPS (TLR4) 0.1 ug/mL,4.3
same,NF-kB SEAP reporter activity,RAW-Dual [2]; [3],2.63
same,NF-kB SEAP reporter activity,RAW-Dual [2]; [4],1.02
same,NF-kB SEAP reporter activity,RAW-Dual [2]; [5],2.05
Oc1c(F)cc(-c2cnccc2-c2ccc(N3CCOCC3)cc2)cc1F (library stock concentration (final ~1000-fold dilution): 10 mM),NF-kB SEAP reporter activity,RAW-Dual [2]; agonist: LPS (TLR4) 0.1 ug/mL,1.12
same,NF-kB SEAP reporter activity,RAW-Dual [2]; [3],0.913
same,NF-kB SEAP reporter activity,RAW-Dual [2]; [4],0.947
same,NF-kB SEAP reporter activity,RAW-Dual [2]; [5],0.73
CC(C)CCN1c2nc(Nc3cc(F)c(O)c(F)c3)ncc2N(C)C(=O)C1C (stereo unspecified),NF-kB SEAP reporter activity,RAW-Dual [1]; agonist: Imiquimod (TLR7) […],2.84
same,NF-kB SEAP reporter activity,RAW-Dual [1]; agonist: MPLA (TLR4) […],2.55
COc1cc(-c2cc(-c3ccc(Cl)cc3)nc(=O)[nH]2)ccc1O (library stock concentration (final ~1000-fold dilution): 10 mM),NF-kB SEAP reporter activity,RAW-Dual [2]; agonist: LPS (TLR4) 0.1 ug/mL,1.6
same,NF-kB SEAP reporter activity,RAW-Dual [2]; [3],0.991
same,NF-kB SEAP reporter activity,RAW-Dual [2]; [4],1.22
same,NF-kB SEAP reporter activity,RAW-Dual [2]; [5],1.39
COc1cc(-c2cc(-c3ccc(Cl)cc3)nc(=O)[nH]2)ccc1O,NF-kB SEAP reporter activity,RAW-Dual [1]; agonist: Imiquimod (TLR7) […],1.09
same,NF-kB SEAP reporter activity,RAW-Dual [1]; agonist: MPLA (TLR4) […],1.15
O=C(Nc1cc(C(F)(F)F)ccc1N1CCN(Cc2ccccn2)CC1)c1ccc(-c2ccncc2)o1 (library stock concentration (final ~1000-fold dilution): 10 mM),NF-kB SEAP reporter activity,RAW-Dual [2]; agonist: LPS (TLR4) 0.1 ug/mL,1.25
same,NF-kB SEAP reporter activity,RAW-Dual [2]; [3],0.731
same,NF-kB SEAP reporter activity,RAW-Dual [2]; [4],0.657
same,NF-kB SEAP reporter activity,RAW-Dual [2]; [5],0.818
CCN(CC)CC#CCOC(=O)C(O)(c1ccccc1)C1CCCCC1.Cl (stereo unspecified) (library stock concentration (final ~1000-fold dilution): 10 mM),NF-kB SEAP reporter activity,RAW-Dual [2]; agonist: LPS (TLR4) 0.1 ug/mL,2.01
same,NF-kB SEAP reporter activity,RAW-Dual [2]; [3],0.958
same,NF-kB SEAP reporter activity,RAW-Dual [2]; [4],0.963
same,NF-kB SEAP reporter activity,RAW-Dual [2]; [5],1.3
O=C(Nc1cc(C(F)(F)F)ccc1N1CCN(Cc2ccccn2)CC1)c1ccc(-c2ccncc2)o1,NF-kB SEAP reporter activity,RAW-Dual [1]; agonist: Imiquimod (TLR7) […],0.609
same,NF-kB SEAP reporter activity,RAW-Dual [1]; agonist: MPLA (TLR4) […],1.03
CCN(CC)CC#CCOC(=O)C(O)(c1ccccc1)C1CCCCC1.Cl (stereo unspecified),NF-kB SEAP reporter activity,RAW-Dual [1]; agonist: Imiquimod (TLR7) […],1.75
same,NF-kB SEAP reporter activity,RAW-Dual [1]; agonist: MPLA (TLR4) […],1.46
O=C(O)CCCN1CCC(OC(c2ccc(Cl)cc2)c2ccccn2)CC1 (stereo unspecified),NF-kB SEAP reporter activity,RAW-Dual [1]; agonist: Imiquimod (TLR7) […],0.895
same,NF-kB SEAP reporter activity,RAW-Dual [1]; agonist: MPLA (TLR4) […],1.07
O=C(O)CCCN1CCC(OC(c2ccc(Cl)cc2)c2ccccn2)CC1 (stereo unspecified) (library stock concentration (final ~1000-fold dilution): 10 mM),NF-kB SEAP reporter activity,RAW-Dual [2]; agonist: LPS (TLR4) 0.1 ug/mL,0.969
same,NF-kB SEAP reporter activity,RAW-Dual [2]; [3],0.924
same,NF-kB SEAP reporter activity,RAW-Dual [2]; [4],1.07
same,NF-kB SEAP reporter activity,RAW-Dual [2]; [5],0.895
